For 5 compounds, z-score and composite z-score results are on record in PubChem BioAssay.

Assay [1] can be described thus: compound effects on differentiated 3T3-L1 adipocyte viability – cell-based, 3T3-L1 adipocytes, calcein-AM fluorescence, 48 h, basal, profiling panel (AID 1163). The following applies: 3T3-L1 adipocytes viability, higher = more signal.
A short description of assay [2]: compound effects on hepatocellular carcinoma cell viability – HepG2, calcein-AM fluorescence, 48 h, basal, profiling panel (AID 1164). The following applies: higher = more signal.
A short description of assay [3]: compound effects on multiple myeloma cell viability – MM1S, calcein-AM fluorescence, 48 h, basal, profiling panel (AID 1165).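 Further: viability of MM1S multiple myeloma cells under basal unstimulated conditions.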 The following applies: higher = more signal.
The nature of assay [4]: calcein-AM signal in unstimulated myeloma cells – cell-based, calcein-AM fluorescence, 48 h, PK04 Diversity Set, profiling panel (AID 1166).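 Further: cells grown under basal conditions without added stimulus.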 The following applies: RPMI8226 myeloma viability, higher = more signal.
Assay [5] can be described thus: JC-1 mitochondrial signal, unstimulated HepG2 cells – cell-based, JC-1 fluorescence, 24 h, 100 nL compound, profiling panel (AID 1167). The following applies: HepG2 mitochondrial potential, higher = more signal.
Assay [6] is described as follows: JC-1 mitochondrial signal, unstimulated adipocytes – cell-based, JC-1 fluorescence, 3T3-L1 adipocytes, 24 h, 100 nL compound, profiling panel (AID 1168). The following applies: JC-1 mitochondrial fluorescence, higher = more signal, called active from +8 up or from −8 down.
A short description of assay [7]: JC-1 mitochondrial signal, unstimulated myeloma cells – cell-based, JC-1 fluorescence, RPMI8226, 24 h, 100 nL compound, profiling panel (AID 1169). The following applies: JC-1 mitochondrial potential fluorescence, higher = more signal.
Assay [8] is described as follows: JC-1 mitochondrial signal, unstimulated MM1S myeloma – cell-based, JC-1 fluorescence, 24 h, 100 nL compound, profiling panel (AID 1170). The following applies: MM1S mitochondrial potential, higher = more signal.
Assay [9] in a line: resazurin metabolic signal in A549 cells – cell-based, resazurin fluorescence, 24 h, PK04 Diversity Set, profiling panel (AID 1171). The following applies: A549 viability, higher = more signal, called active from +8 up or from −8 down. A general note: Alamar Blue is a resazurin reagent that responds to reducing activity.
Assay [10] in a line: resazurin metabolic signal in HepG2 cells – cell-based, resazurin fluorescence, 24 h, PK04 Diversity Set, profiling panel (AID 1172). The following applies: HepG2 viability, higher = more signal.
Assay [11] in a line: budding yeast growth changes without added modifier – OD600, strain BY4716, 24 h, basal condition, primary screen (AID 1173). The following applies: S. cerevisiae BY4716 growth, OD600, 24 h; higher = more signal, called active from +8 up or from −8 down.
Assay [12] in a line: viability profiling in MM1S myeloma cells – cell-based, resazurin fluorescence, basal, 24 h, PK04 Diversity Set, profiling panel (AID 1174). The following applies: higher = more signal, called active from +8 up or from −8 down.
Assay [13] concerns the target Dihydroorotate dehydrogenase (quinone), mitochondrial (Plasmodium falciparum (isolate 3D7)) (UniProt Q08210). The experiment in a line: inhibition of P. falciparum DHODH – biochemical, C-terminal His tag, absorbance 600 nm, primary screen (AID 1175).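 Further: recombinant parasite enzyme with a five histidine tag at its C terminus.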 The following applies: PfDHODH enzyme, DCIP absorbance 600 nm; higher = more signal, called active from +8 up or from −8 down.

A short description of assay [14]: growth modulation of vineyard yeast isolate – strain RM11-1a, OD600, basal, 24 h, primary screen (AID 1177).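 Further: cultures grown under basal conditions with no added stressor.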 The following applies: S. cerevisiae RM11-1a growth, OD600, 24 h; higher = more signal, called active from +8 up or from −8 down.
The nature of assay [15]: growth of efflux-deficient E. coli DRC39 – strain DRC39, OD650, 24 h, E. coli filamentation inducers, primary screen (AID 1178).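 Further: growth measured as culture turbidity by optical density at 650 nm.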 The following applies: E. coli DRC39 acrAB, higher = more signal, called active from +8 up or from −8 down.
Assay [16] in a line: growth of efflux-deficient E. coli DRC39 – strain DRC39, OD650, 48 h, E. coli filamentation inducers, primary screen (AID 1179).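 Further: screen aims at cell division blockers that make cells filament.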 The following applies: E. coli DRC39 delta-acrAB growth, higher = more signal, called active from +8 up or from −8 down.
Assay [17] in a line: viability profiling in RPMI8226 myeloma cells – cell-based, resazurin fluorescence, basal, 24 h, PK04 Diversity Set, profiling panel (AID 1180).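 Further: RPMI8826 multiple myeloma cell line at 5000 cells per well.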 The following applies: higher = more signal.
For assay [18], the target named is E3 ubiquitin-protein ligase XIAP (Homo sapiens) (UniProt P98170). Put plainly: small molecules binding XIAP protein – biophysical, small-molecule microarray, fluorescence 635 nm, primary screen (AID 1181).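 Further: score merges 667 nm emission and signal to noise over triplicate slides.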 The following applies: higher = more signal.
For assay [19], the system named is XIP peptide (Xip251-270) binding. The experiment in a line: XIP fragment 251-270 binding compounds – biochemical, small-molecule microarray, fluorescence 635/667 nm, 0.1 µg/mL protein, primary screen (AID 1182). The following applies: fluorescent protein binding, 635 nm, higher = more signal, called active from +8 up or from −8 down.
Assay [20] has as its system XIP peptide (Xip251-270). Put plainly: compounds binding XIP fragment 251-270 – biochemical, small-molecule microarray, fluorescence 635/667 nm, 0.5 µg/mL protein, primary screen (AID 1183). The following applies: fluorescence 635 nm, higher = more signal.

Calls of active or inactive are those of the source.

Chain of E3 ubiquitin-protein ligase XIAP (Homo sapiens) (P98170 whole entry, looked up, the tested form may be a part): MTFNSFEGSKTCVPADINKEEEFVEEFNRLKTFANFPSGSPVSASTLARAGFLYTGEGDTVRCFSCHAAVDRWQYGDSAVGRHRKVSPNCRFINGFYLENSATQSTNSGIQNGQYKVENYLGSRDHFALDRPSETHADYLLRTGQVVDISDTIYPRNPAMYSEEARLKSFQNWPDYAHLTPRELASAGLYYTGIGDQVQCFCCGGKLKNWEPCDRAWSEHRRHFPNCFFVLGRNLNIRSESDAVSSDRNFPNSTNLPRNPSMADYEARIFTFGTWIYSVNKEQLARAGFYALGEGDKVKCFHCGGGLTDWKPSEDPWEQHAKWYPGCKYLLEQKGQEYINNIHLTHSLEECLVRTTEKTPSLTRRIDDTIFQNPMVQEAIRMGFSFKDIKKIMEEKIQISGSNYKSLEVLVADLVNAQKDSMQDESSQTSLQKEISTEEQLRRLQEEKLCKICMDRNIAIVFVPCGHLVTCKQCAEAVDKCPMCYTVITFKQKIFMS
Chain of Dihydroorotate dehydrogenase (quinone), mitochondrial (Plasmodium falciparum (isolate 3D7)) (Q08210 whole entry, looked up): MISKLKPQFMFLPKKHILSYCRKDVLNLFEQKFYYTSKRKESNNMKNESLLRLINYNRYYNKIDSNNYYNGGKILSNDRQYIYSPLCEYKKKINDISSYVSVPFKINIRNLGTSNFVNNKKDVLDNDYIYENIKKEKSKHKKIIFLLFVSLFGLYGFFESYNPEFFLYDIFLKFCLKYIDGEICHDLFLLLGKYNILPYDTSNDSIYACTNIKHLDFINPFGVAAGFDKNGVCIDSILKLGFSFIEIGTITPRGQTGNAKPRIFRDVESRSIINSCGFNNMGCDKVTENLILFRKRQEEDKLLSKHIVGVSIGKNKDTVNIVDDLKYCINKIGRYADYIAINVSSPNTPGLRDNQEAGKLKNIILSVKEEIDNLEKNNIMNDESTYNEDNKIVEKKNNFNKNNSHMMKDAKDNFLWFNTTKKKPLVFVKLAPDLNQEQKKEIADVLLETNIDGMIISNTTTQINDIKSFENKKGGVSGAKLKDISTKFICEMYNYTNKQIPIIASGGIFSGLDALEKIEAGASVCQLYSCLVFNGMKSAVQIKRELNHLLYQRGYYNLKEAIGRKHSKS

Consider `C=CC[C@]1(C(=O)N(C)C)N=C(c2ccc(OCCCO)cc2)O[C@H]1c1ccccc1CN=[N+]=[N-]`, for which the z-score is 0.988 in [1]; 1.18 in assay [2]; -1.17 in assay [3]; -0.862 in assay [4]; 2.11 in assay [5]; 0.0328 (inactive) in assay [6]. The z-score in assay [7] was -0.942; in assay [8], -0.587; in assay [9] it was 1.26 (inactive); in [10] it was 0.481; in assay [11], -1.26 (inactive); in assay [12], 0.838 (inactive). The z-score in assay [14] is -0.197 (inactive); in assay [15] it was 1.53 (inactive); in [16], 0.442 (inactive); in assay [17], 0.747. Moreover, the composite z-score was -0.0916 (inactive) in assay [13], 0.0471 in assay [18], 0.137 (inactive) in [19] and 0.53 in assay [20].
As for `C=CCOC(=O)[C@H]1[C@@H]2C(=O)O[C@@H](c3ccccc3)[C@@H](c3ccccc3)N2[C@@H](c2ccc(OCCOC(=O)[C@H]3C[C@H]4C(=O)N5CCC[C@H]5C(=O)N4[C@H]3c3cccc(OCCO)c3)cc2)[C@]12C(=O)Nc1ccccc12`, the z-score is 1.19 in assay [1]; -0.588 in assay [2]; -1.73 in [3]; 0.791 in assay [4]; -0.558 in assay [5]; 0.569 (inactive) in assay [6]. Besides, the z-score was -0.585 in [7]; -0.673 in assay [8]; 0.601 (inactive) in [9]; 0.0928 in assay [10]; 0.22 (inactive) in assay [11]; 1.26 (inactive) in assay [12]. Besides, the z-score in [14] was 1.16 (inactive); in [15], 0.971 (inactive); in [16] it was 0.184 (inactive); in assay [17], 1.37. In addition, the composite z-score in [13] was 0.493 (inactive); in assay [18] it was 0.298; in assay [19], 1.33 (inactive); in assay [20], 0.809.
Regarding `CC(C)(C)OC(=O)CC[C@]1(C(=O)NCc2ccccc2)COC(c2ccc(OCCCO)cc2)=N1`, the z-score in assay [1] is 0.978; in [2], -0.346; in [3], 0.614; in assay [4], 0.554; in [5], -0.0474; in [6], 0.186 (inactive). Besides, the z-score in assay [7] is -0.291; in [8] it was 0.931; in [9], 1.72 (inactive); in [10], 0.931; in assay [11], -1.67 (inactive); in assay [12], 1.65 (inactive). The z-score in assay [14] was -1.23 (inactive); in assay [15] it was 1.38 (inactive); in [16], 0.233 (inactive); in assay [17], 1.57. In addition, the composite z-score in assay [13] was -1.28 (inactive); in assay [18] it was 0.141; in assay [19] it was 1.45 (inactive); in [20], 0.0144.
Regarding `CC(CO)N1C(=O)[C@@H]2C3C(=O)OCCC/C=C\[C@H]3OC23C=CCN(Cc2ccccc2)C(=O)[C@@H]13` (stereo not given in full), the z-score was -0.154 in assay [1]; 0.547 in assay [2]; 2.05 in assay [3]; -0.172 in assay [4]; 0.797 in [5]; 1.86 (inactive) in assay [6]. In addition, the z-score was -0.0742 in assay [7]; 0.322 in [8]; 0.754 (inactive) in [9]; 0.918 in assay [10]; -0.703 (inactive) in assay [11]; 0.462 (inactive) in assay [12]. The z-score in assay [14] was -0.985 (inactive); in assay [15], 1.6 (inactive); in [16], 1.97 (inactive); in assay [17], 0.526. Besides, the composite z-score is -0.761 (inactive) in assay [13], -0.0333 in assay [18], -0.554 (inactive) in assay [19] and -0.736 in [20].
As to `C=CCC(OC(C)=O)[C@@H]1[C@@H](N(Cc2ccc(-c3cccc(C(F)(F)F)c3)o2)C(=O)c2ccc(-c3ccccc3)cc2)c2cc(OCCCO)ccc2N1C(=O)Cc1ccc(OC)cc1` (stereo not given in full), the z-score is 0.935 in assay [1]; 1.29 in assay [2]; 1.18 in assay [3]; 0.72 in [4]; 3.72 in assay [5]; 0.0243 (inactive) in assay [6]. The z-score was -0.598 in assay [7]; 1.36 in assay [8]; 0.797 (inactive) in assay [9]; 0.421 in assay [10]; 0.0438 (inactive) in [11]; 1.29 (inactive) in [12]. Moreover, the z-score was -0.93 (inactive) in [14], 1.98 (inactive) in assay [15], 1.21 (inactive) in assay [16] and 1.32 in assay [17]. The composite z-score was 0.0258 (inactive) in assay [13], -0.0525 in assay [18], 0.163 (inactive) in assay [19] and -0.653 in assay [20].
